# Assay results from PubChem BioAssay (Tox21).
# Several values for one entry are separate records, joined by “and”; a condition that tells them apart may be missing. Equal entries are not always repeated. Values without a mark were called inactive. Records with an inconclusive call do not appear. A call without a number means that no potency is given here. Activity calls are given as the source filed them. Calls follow the shape of the dose curve; as a rule, active = well fitted curve in the direction sought with a large enough effect in the repeat runs; inconclusive = weak or mixed curves; inactive = no such curve, though single readings can be large; an effect the other way counts as inactive or inconclusive.
# Legend:
# [1] = Caspase-3/7 induction in HepG2 cells by small molecules, qHTS assay (AID 1346978); also: nearly all actives have a fitted effect of over 15% in size
# Method in brief: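 Wild-type HepG2 cells, 2,000/well, settled 5 hr at 37 C and 5% CO2, then compound-treated for 17 hr; caspase-3/7 activity read by luminescent Caspase-Glo 3/7 after 30 min at room temperature.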
# [2] = Caspase-3/7 induction in CHO-K1 cells by small molecules, qHTS cell viability counter screen (AID 1346979); also: nearly all actives have a fitted effect of over 35% in size; also: potency is read from the fitted curve at half-maximal effect
# Method in brief: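 Wild-type CHO-K1 cells were seeded at 1,500 per well, rested 5hr at 37 C, then exposed to compounds in DMSO. After 16hr, CellTiter-Fluor reagent was added and fluorescence read 1hr later as the viability measure.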
# [3] = Caspase-3/7 induction in CHO-K1 cells by small molecules, qHTS assay (AID 1346980); also: nearly all actives have a fitted effect of over 15% in size
# Method in brief: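 Wild-type CHO-K1 cells exposed to compounds for 17hr at 37 C, 5% CO2. Caspase-3/7 activity then measured by Caspase-Glo 3/7 luminescence after 30min at room temperature.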
# [4] = Caspase-3/7 induction in HepG2 cells by small molecules, qHTS cell viability counter screen (AID 1346981); also: nearly all actives have a fitted effect of over 30% in size; also: potency is read from the fitted curve at half-maximal effect
# Method in brief: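 Fluorescence read-out of live-cell protease activity (CellTiter-Fluor) after 1 hr with reagent. This was measured in the same wells as the caspase-3/7 luminescence, on HepG2 cells exposed to DMSO-dissolved compounds for 16 hr at 37 C.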
# [5] = target: Cytochrome P450 2D6 (Homo sapiens) (UniProt P10635); assay: Cytochrome P450 Family 2 Subfamily D Member 6 (CYP2D6) small molecule antagonists: luciferase reporter qHTS assay (AID 1671196); also: nearly all actives have a fitted effect of over 50% in size; also: potency is read from the fitted curve at half-maximal effect
# Cytochrome P450 2D6 (Homo sapiens), sequence (P10635 whole entry, looked up): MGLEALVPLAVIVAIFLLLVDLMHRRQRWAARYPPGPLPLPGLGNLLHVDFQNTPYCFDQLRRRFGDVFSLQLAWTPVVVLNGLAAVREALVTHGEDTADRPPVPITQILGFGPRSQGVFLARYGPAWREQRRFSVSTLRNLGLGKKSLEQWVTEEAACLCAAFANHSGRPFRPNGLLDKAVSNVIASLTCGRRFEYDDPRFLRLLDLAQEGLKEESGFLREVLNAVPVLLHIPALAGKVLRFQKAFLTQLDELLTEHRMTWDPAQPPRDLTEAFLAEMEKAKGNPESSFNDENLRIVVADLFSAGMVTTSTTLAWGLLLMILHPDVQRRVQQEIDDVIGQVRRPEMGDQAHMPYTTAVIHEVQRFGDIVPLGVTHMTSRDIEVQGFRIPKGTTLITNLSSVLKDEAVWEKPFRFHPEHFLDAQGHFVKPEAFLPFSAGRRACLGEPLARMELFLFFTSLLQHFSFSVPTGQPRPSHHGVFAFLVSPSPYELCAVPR
# Method in brief: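 Luminogenic proluciferin substrate, CYP2D6 enzyme; 10 min RT preincubation with compound, NADPH regeneration system added, 1 h RT. Stop/detection reagent, 20 min RT, luminescence read (RLU). Signal proportional to CYP activity.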
# [6] = target: Cytochrome P450 2C19 (Homo sapiens) (UniProt P33261); assay: Cytochrome P450 Family 2 Subfamily C Member 19 (CYP2C19) small molecule antagonists: luciferase reporter qHTS assay (AID 1671197); also: nearly all actives have a fitted effect of over 65% in size; also: potency is read from the fitted curve at half-maximal effect
# Cytochrome P450 2C19 (Homo sapiens), sequence (P33261 whole entry, looked up): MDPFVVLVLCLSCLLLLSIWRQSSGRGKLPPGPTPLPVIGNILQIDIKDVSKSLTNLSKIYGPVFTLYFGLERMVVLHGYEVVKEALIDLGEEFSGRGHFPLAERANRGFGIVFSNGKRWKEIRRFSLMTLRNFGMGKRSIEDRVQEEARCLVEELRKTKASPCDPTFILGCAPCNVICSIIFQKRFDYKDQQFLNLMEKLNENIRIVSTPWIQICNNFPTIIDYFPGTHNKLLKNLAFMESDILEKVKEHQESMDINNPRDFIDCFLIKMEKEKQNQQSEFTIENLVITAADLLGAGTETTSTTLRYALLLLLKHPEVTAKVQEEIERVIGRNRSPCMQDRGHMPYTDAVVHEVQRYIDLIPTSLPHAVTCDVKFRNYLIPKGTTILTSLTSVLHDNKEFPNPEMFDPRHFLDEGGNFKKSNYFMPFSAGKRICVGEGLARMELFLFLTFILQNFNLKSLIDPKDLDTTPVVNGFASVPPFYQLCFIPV
# Method in brief: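 Inhibition of CYP2C19 was scored from loss of luminescence in a P450-Glo proluciferin substrate assay, NADPH-started and run 1 h at 37C, with ketoconazole as positive control.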
# [7] = target: Cytochrome P450 1A2 (Homo sapiens) (UniProt P05177); assay: Cytochrome P450 Family 1 Subfamily A Member 2 (CYP1A2) small molecule antagonists: luciferase reporter qHTS assay (AID 1671199); also: nearly all actives have a fitted effect of over 50% in size; also: potency is read from the fitted curve at half-maximal effect
# Cytochrome P450 1A2 (Homo sapiens), sequence (P05177 whole entry, looked up): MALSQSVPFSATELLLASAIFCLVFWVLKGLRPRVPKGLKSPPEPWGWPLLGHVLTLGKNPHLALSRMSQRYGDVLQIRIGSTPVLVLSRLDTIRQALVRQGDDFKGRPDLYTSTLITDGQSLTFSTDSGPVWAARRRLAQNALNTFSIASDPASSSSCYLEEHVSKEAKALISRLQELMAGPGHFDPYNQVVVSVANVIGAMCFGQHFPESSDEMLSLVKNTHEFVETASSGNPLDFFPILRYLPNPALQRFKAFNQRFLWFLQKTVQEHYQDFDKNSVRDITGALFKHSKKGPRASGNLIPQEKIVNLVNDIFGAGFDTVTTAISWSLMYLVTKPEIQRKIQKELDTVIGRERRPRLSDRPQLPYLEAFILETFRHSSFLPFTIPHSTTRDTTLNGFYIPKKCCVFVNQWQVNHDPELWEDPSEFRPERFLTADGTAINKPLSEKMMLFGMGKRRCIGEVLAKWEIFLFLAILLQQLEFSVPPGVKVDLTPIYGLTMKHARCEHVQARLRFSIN
# Method in brief: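 Luminescence readout (relative luminescence units) after luciferin detection reagent, 20 min RT. Preceded by 1 h room-temperature CYP1A2 reaction with NADPH regeneration solution following 10 min compound preincubation with enzyme and proluciferin substrate. Furafylline positive control.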
# [8] = target: Voltage-gated inwardly rectifying potassium channel KCNH2 (Homo sapiens) (UniProt Q12809); assay: Human Ether-a-go-go-Related Gene (hERG) channel small molecule antagonists: fluorescence cell-based qHTS assay (AID 1671200); also: nearly all actives have a fitted effect of over 50% in size; also: potency is read from the fitted curve at half-maximal effect
# Voltage-gated inwardly rectifying potassium channel KCNH2 (Homo sapiens), sequence (Q12809 whole entry, looked up): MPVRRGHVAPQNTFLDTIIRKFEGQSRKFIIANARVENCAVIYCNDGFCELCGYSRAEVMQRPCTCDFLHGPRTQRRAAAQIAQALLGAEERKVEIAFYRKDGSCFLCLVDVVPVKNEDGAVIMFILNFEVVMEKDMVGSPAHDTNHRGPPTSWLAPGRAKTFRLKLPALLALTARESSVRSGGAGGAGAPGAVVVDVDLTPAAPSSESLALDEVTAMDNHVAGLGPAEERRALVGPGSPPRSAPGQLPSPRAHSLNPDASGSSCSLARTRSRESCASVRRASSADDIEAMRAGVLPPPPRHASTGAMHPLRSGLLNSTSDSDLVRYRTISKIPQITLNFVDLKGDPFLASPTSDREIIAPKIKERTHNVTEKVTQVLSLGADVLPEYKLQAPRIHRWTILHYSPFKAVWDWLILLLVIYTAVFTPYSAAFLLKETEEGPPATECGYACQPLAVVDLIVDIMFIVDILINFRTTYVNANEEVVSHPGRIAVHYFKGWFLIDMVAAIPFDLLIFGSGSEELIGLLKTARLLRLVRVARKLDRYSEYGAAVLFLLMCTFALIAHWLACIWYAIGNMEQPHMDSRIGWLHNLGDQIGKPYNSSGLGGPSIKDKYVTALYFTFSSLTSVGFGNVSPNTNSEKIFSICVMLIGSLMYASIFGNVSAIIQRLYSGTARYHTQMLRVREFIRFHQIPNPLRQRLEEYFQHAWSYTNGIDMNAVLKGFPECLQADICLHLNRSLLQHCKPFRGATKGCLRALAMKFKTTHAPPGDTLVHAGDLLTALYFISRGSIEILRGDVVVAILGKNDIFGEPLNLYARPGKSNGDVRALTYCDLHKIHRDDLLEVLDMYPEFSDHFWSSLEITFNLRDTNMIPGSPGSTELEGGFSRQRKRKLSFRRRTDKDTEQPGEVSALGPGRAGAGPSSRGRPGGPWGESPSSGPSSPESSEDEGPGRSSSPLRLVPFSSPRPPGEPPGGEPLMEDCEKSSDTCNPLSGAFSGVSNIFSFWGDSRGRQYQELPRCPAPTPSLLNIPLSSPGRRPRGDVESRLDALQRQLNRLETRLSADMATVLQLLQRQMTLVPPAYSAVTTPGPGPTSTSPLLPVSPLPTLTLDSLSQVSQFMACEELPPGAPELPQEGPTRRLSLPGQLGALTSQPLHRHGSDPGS
# Method in brief: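 U2OS cells expressing the channel were plated at 1000 cells/well, incubated overnight at 37 C, then loaded with FluxOR II thallium-sensitive dye for 1 h at room temperature in the dark, with a further 10 min at room temperature before stimulation.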
# [9] = target: Cytochrome P450 3A4 (Homo sapiens) (UniProt P08684); assay: Cytochrome P450 Family 3 Subfamily A Member 4 (CYP3A4) small molecule antagonists: luciferase reporter qHTS assay (AID 1671201); also: nearly all actives have a fitted effect of over 50% in size; also: potency is read from the fitted curve at half-maximal effect
# Cytochrome P450 3A4 (Homo sapiens), sequence (P08684 whole entry, looked up): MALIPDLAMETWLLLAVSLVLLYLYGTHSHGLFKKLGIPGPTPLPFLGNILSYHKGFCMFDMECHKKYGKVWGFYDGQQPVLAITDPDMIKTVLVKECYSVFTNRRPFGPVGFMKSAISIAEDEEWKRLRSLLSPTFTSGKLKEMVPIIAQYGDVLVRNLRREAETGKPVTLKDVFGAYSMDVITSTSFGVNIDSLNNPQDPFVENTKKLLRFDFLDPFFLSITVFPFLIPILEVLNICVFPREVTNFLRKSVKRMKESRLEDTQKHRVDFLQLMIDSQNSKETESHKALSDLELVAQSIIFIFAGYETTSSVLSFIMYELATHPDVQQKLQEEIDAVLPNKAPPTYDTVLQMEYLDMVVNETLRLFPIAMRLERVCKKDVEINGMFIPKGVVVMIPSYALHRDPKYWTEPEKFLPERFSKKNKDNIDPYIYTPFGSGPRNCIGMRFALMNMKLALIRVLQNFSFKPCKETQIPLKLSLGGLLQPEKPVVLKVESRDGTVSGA
# Method in brief: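 P450-Glo CYP3A4 system with proluciferin substrate; compounds preincubated 10 min RT with enzyme-substrate mix, then NADPH regeneration added for 1 h RT. Detection reagent 20 min, luminescence read as relative luminescence units.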
# [10] = target: Cytochrome P450 2C9 (Homo sapiens) (UniProt P11712); assay: Cytochrome P450 Family 2 Subfamily C Member 9 (CYP2C9) small molecule antagonists: luciferase reporter qHTS assay (AID 1671198); also: nearly all actives have a fitted effect of over 50% in size; also: potency is read from the fitted curve at half-maximal effect
# Cytochrome P450 2C9 (Homo sapiens), sequence (P11712 whole entry, looked up): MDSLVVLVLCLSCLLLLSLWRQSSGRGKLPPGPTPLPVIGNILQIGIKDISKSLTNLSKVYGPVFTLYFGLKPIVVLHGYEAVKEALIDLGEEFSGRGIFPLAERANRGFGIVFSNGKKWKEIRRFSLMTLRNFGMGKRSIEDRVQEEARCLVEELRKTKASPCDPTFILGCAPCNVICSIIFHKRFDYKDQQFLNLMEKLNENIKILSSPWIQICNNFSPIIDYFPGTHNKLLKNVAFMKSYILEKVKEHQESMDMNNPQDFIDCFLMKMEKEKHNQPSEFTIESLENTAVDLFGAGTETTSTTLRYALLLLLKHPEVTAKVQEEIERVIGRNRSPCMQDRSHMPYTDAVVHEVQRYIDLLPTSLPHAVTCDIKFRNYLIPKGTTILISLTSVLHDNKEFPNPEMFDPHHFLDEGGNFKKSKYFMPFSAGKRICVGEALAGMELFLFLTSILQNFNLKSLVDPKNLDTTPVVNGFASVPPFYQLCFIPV
# Method in brief: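 P450-Glo proluciferin substrate with CYP2C9 enzyme; 10 min RT preincubation, then NADPH regeneration 1 h at 37C; luciferin detection reagent 20 min RT, luminescence in relative luminescence units.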
# [11] = target: Nuclear receptor subfamily 1 group I member 2 (Rattus norvegicus) (UniProt Q9R1A7); assay: Rat pregnane X receptor (rPXR) activation by small molecules, qHTS assay (AID 1346983); details: rPXR luciferase reporter cells, One-Glo luminescence, 24 h; max activation: active compounds read high; also: nearly all actives have a fitted effect of over 20% in size; also: potency is read from the fitted curve at half-maximal effect
# Nuclear receptor subfamily 1 group I member 2 (Rattus norvegicus), sequence (Q9R1A7 whole entry, looked up): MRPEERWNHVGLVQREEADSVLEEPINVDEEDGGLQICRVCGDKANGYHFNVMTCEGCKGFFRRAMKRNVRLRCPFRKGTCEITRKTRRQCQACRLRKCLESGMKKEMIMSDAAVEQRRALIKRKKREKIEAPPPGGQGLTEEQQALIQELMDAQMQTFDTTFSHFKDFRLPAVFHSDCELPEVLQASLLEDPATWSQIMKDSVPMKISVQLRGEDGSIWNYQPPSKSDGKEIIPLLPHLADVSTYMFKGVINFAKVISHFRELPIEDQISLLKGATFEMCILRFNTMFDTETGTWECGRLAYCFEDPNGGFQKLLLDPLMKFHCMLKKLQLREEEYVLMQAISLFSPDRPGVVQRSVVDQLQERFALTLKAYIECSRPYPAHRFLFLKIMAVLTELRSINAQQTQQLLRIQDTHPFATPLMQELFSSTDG
# Method in brief: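 Cell-based rPXR activation assay: rPXR cells, 2,000 per well, rested 5hr at 37 C, then exposed to compounds in DMSO for 24 hr at 37 C. Luciferase activity read by One-Glo luminescence after 30 min at room temperature.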
# [12] = target: Nuclear receptor subfamily 1 group I member 2 (Homo sapiens) (UniProt O75469); assay: Human pregnane X receptor (PXR) small molecule agonists, qHTS assay (AID 1346982); also: nearly all actives have a fitted effect of over 35% in size
# Nuclear receptor subfamily 1 group I member 2 (Homo sapiens), sequence (O75469 whole entry, looked up): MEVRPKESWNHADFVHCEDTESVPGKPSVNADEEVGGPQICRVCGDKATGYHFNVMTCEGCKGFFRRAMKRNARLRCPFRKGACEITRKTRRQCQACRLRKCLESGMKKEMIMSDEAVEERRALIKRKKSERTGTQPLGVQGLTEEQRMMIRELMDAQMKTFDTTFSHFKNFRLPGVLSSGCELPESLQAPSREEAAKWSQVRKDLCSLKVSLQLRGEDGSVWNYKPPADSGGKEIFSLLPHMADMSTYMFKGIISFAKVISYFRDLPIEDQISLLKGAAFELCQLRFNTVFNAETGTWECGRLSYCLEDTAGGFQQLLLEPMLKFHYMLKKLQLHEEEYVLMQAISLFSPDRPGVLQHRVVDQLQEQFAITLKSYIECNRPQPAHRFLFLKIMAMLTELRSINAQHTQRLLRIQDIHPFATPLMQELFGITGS
# Method in brief: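 HepG2 PXR-Luc reporter line, 5% charcoal-stripped FBS; 5 hr pre-incubation, compound (DMSO) 24 hr at 37 C/5% CO2; ONE-Glo 30 min RT; luminescence read-out.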
Compound,Potency [1],Potency [2],outcome [3],Potency [4],Potency [5],Potency [6],Potency [7],Potency [8],Potency [9],Potency [10],max activation [11],Potency [11],Potency [12]
Cc1ccc(N(CCO)CCO)cc1,inactive,inactive,inactive,inactive,inactive,17.8 µM (active),31.7 µM (active),inactive,inactive,,,,
CO[C@@H]1[C@@H](OC)[C@H](C)[C@@](O)(CC(=O)O)O[C@H]1[C@H](C)[C@H]1O[C@@]2(CC[C@@](C)([C@H]3CC[C@@](C)([C@@H]4O[C@@H]([C@H]5O[C@](C)(O)[C@H](C)C[C@@H]5C)C[C@@H]4OC4C[C@H](OC)[C@@H](OC)[C@H](C)O4)O3)O2)C[C@H](O)[C@H]1C (some centres not stated),inactive,1.33 µM (active),inactive,3.76 µM (active),inactive,inactive,inactive,inactive,,,,,
O=C1NC(=O)c2cccc3cccc1c23,inactive,inactive,inactive,inactive,inactive,,3.17 µM (active),inactive,inactive,inactive,,,
Cc1ccc2c(c1)CCCN2,inactive,inactive,inactive,inactive,28.3 µM (active),39.9 µM (active),3.17 µM (active),inactive,inactive,39.9 µM (active),,,
CSSc1ccoc1C,inactive,inactive,inactive,inactive,inactive,inactive,inactive,,inactive,inactive,,,
O=C1OC[C@H](Cc2cccc(O)c2)[C@H]1Cc1cccc(O)c1,inactive,inactive,inactive,inactive,,4.8 µM (active),10.7 µM (active),,9.58 µM (active),13.5 µM (active),,,
CCSC(=O)N(CC)CC,inactive,inactive,inactive,inactive,inactive,inactive,,inactive,inactive,,,,
BrC(Br)C(Br)Br,inactive,inactive,inactive,inactive,inactive,,,inactive,inactive,,,,
CCN(Cc1cccc(S(=O)(=O)O)c1)c1ccc(C(=C2C=CC(=[N+](CC)Cc3cccc(S(=O)(=O)O)c3)C=C2)c2ccc(O)cc2S(=O)(=O)[O-])cc1,inactive,18.6 µM (active),inactive,16.6 µM (active),19.3 µM (active),13.6 µM (active),17.2 µM (active),inactive,19.3 µM (active),6.83 µM (active),,,
O=C1[C@@H]2[C@H]3CC[C@H](C3)[C@@H]2C(=O)N1CCCCN1CCN(c2ncccn2)CC1,inactive,inactive,inactive,inactive,12.3 µM (active),inactive,inactive,inactive,,inactive,,,
C[C@@H]1C[C@H]2[C@@H]3CCC4=CC(=O)C=C[C@]4(C)[C@@]3(F)[C@@H](O)C[C@]2(C)[C@@]1(O)C(=O)COP(=O)(O)O,inactive,inactive,inactive,inactive,inactive,inactive,inactive,inactive,inactive,inactive,,,
NC(=O)c1ccccc1[N+](=O)[O-],inactive,inactive,inactive,inactive,inactive,inactive,,inactive,inactive,,,,
O=[N+]([O-])C1(Br)COCOC1,inactive,54.5 µM (active),inactive,inactive,inactive,15.9 µM (active),15.9 µM (active),54.9 µM (active),,,,,
Nc1ccn([C@H]2CS[C@@H](CO)O2)c(=O)n1,inactive,inactive,inactive,,inactive,inactive,inactive,inactive,inactive,inactive,-3.24% and -0.136%,,
COC(=O)C1=C(C)NC(C)=C(C(=O)OC(C)(C)CN(C)CCC(c2ccccc2)c2ccccc2)C1c1cccc([N+](=O)[O-])c1 (configuration not stated),inactive,16.8 µM (active),inactive,,4.36 µM (active),1.38 µM (active),,2.39 µM (active),,,,3.98 µM (active),
COC(CC(C)CCCC(C)(C)O)OC (configuration not stated),inactive,inactive,inactive,,,35.6 µM (active),,,,,,,inactive
C=CC(=O)NC(C)C,inactive,inactive,inactive,,inactive,inactive,,inactive,inactive,inactive,,,inactive
Nc1ccc(N=Nc2ccc(N)cc2)cc1,inactive,24.3 µM (active),inactive,,inactive,,10 µM (active),inactive,5.02 µM (active),,,,inactive
